Assay in all cases: PBM binding z-score (relative to random genomic background probes); higher = stronger binding; sequences stand for … in GC…GCGATTGACAGCGTAGAATGAAGG
Assay [1] concerns RARb homodimer (NR concentration 270 nM). The gist of the method:
(§1)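 For binding z-scores, the reference was random background probes on custom Agilent 4×180K protein-binding microarrays. These arrays were incubated 1 h with ligand-free nuclear receptor dimers in PBS pH 7.4, 2% milk, 0.02% Triton X-100, 1 mM DTT, 0.2 mg/mL BSA and 0.4 mg/ml salmon testes DNA. Fluorescence was scanned after antibody detection of each partner (one per run) and regression-normalized.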

In assay [2] the test system is RARg:RXRa (NR concentration 270 nM, RXRa partner concentration 90 nM). The gist of the method:
as §1

For assay [3], the system named is RARg homodimer (NR concentration 270 nM). In outline: as §1
For assay [4], the system named is RXRa DBDmut IVT, anti-RXR (DBD mutation: RXRa K156A/R161A, NR concentration 90 nM). The gist of the method: as §1
In assay [5] the test system is RXRa homodimer (NR concentration 180 nM). The gist of the method: as §1
Assay [6] has as its system THRa:RXRa (NR concentration 90 nM, RXRa partner concentration 90 nM). In outline: as §1
Assay [7] relates to THRa homodimer (NR concentration 90 nM). In outline:
as §1

The subject of assay [8] is VDR homodimer (NR concentration 270 nM). In outline:
as §1

Take CAAAGTAGGTCACCGGAAGGTCAAAGTCCGCATG: the PBM binding z-score in assay [1] stood at 5.78; in assay [2], 8.47; in assay [3], 7.72; in assay [4], 1.72; in assay [5] it was 7.28; in assay [6], 4.35. For the same sequence, the PBM binding z-score in assay [7] turned out to be 2.03; in assay [8] it was 3.66.

As for TCGAGAAGGTTACGGGGGCATTCAGGGATGAAGA, the PBM binding z-score in assay [1] was determined as 3.05; in assay [2], 4.33; in assay [3], 3.04; in assay [4] it was 2.36; in assay [5], 4.23; in assay [6] it was 4.21. The PBM binding z-score in assay [7] was found to be 1.42; in assay [8], 3.33.

For the sequence TCGAGTAGGTTACGAGGGCATTCAGGGATGAAGA, the PBM binding z-score in assay [1] is 1.43; in assay [2], 1.55; in assay [3], 1.13; in assay [4], 0.248; in assay [5], 1.58; in assay [6], 3.1. Further, the figures for the PBM binding z-score in assay [7] and in assay [8] were 0.0603 and 1.27, respectively.

In the case of GCTTCCGGGTCAAAGGTTATAGCATGAATAGAAT, the PBM binding z-score in assay [1] is 2.99; in assay [2], 6.81; in assay [3] it was 4.53; in assay [4], 2.8; in assay [5], 9.29; in assay [6] it was 4.61. Also, the PBM binding z-score was determined as 1.46 in assay [7] and 2.25 in assay [8].

With ATCGAAGGGTCGAAGGTGAGTATACCCACCCGAA, the PBM binding z-score is 1.32 in assay [1]; 2.67 in assay [2]; 1.99 in assay [3]; 0.0916 in assay [4]; 3.12 in assay [5]; 1.05 in assay [6]. Further, the PBM binding z-score in assay [7] was -0.355; in assay [8], 0.519.

Regarding CGTCTAAGGTCAAAGGTCAGTGAAGAGATGACGG, the PBM binding z-score was determined as 5.44 in assay [1]; 8.98 in assay [2]; 8.65 in assay [3]; 4.46 in assay [4]; 10.7 in assay [5]; 5.01 in assay [6]. Besides, the PBM binding z-score came out at 4.1 in assay [7] and 3.65 in assay [8].

For the sequence TCGAGTAGGTTACGCGGGCATTCAGGGATGAAGA, the PBM binding z-score in assay [1] is 0.619; in assay [2], 0.799; in assay [3], 0.653; in assay [4], -0.0929; in assay [5], 0.864; in assay [6] it was 0.97. For the same sequence, the PBM binding z-score in assay [7] was -0.444; in assay [8], -0.617.

The values are drawn from the supplement of paper PMC6555819.
